Our source for the PBM binding z-score values is the supplement of paper PMC6555819.

What all share (assay): PBM binding z-score (relative to random genomic background probes); higher = stronger binding; sequences stand for … in GC…GCGATTGACAGCGTAGAATGAAGG
The subject of experiment [1] is RARb homodimer (NR concentration 270 nM). The procedure, abridged:
(§1)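 Custom Agilent 4×180K protein-binding microarrays carried double-stranded probes, each with a 34-nt variable region. These regions held direct-repeat seeds, single-nucleotide variants, half-site ablations and random human genomic background sequences. Ligand-free nuclear receptor dimers were incubated on the arrays for 1 h, antibodies against each partner (one per run) detected binding, and scanned fluorescence was regression-normalized. Binding z-scores take the random background probes as reference.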

Experiment [2] relates to RARg:RXRa (NR concentration 270 nM, RXRa partner concentration 90 nM). The procedure, abridged: as §1
For experiment [3], the system named is RARg homodimer (NR concentration 270 nM). The procedure, abridged:
as §1

Experiment [4] deals with RXRa DBDmut IVT, anti-RXR (DBD mutation: RXRa K156A/R161A, NR concentration 90 nM). The procedure, abridged: as §1
In experiment [5] the test system is RXRa homodimer (NR concentration 180 nM). The procedure, abridged: as §1
The subject of experiment [6] is THRa:RXRa (NR concentration 90 nM, RXRa partner concentration 90 nM). Summed up:
as §1

Experiment [7] deals with THRa homodimer (NR concentration 90 nM). The procedure, abridged: as §1
Experiment [8] concerns VDR homodimer (NR concentration 270 nM). Summed up:
as §1

Turning to AATACAGGGTCATCGTCGGCCAGAGTACGCACAG, the PBM binding z-score in experiment [1] was determined as 3.96; in experiment [2], 5.6; in experiment [3] it was 5.02; in experiment [4], 3.4; in experiment [5] it was 6.37; in experiment [6] it was 4.1. The values for the PBM binding z-score in experiment [7] and in experiment [8] were 1.64 and 3.57, respectively.
As for CCTAGTGGGCCATCAGGTCATTGATATCAACGTT, the PBM binding z-score in experiment [1] came to 2.68; in experiment [2], 2.11; in experiment [3], 1.92; in experiment [4], 0.53; in experiment [5], 1.45; in experiment [6] it was 3.13. Further, the PBM binding z-score was 2.59 in experiment [7] and 1.43 in experiment [8].
As for AATACATGGTCACTAGGCCAGAGTAGGTACGAAT, the PBM binding z-score in experiment [1] is 0.707; in experiment [2], 0.578; in experiment [3] it was 1.01; in experiment [4], -0.405; in experiment [5], 0.58; in experiment [6], -0.00579. Besides, the values for the PBM binding z-score in experiment [7] and in experiment [8] were -0.302 and 0.15, respectively.
On to ATGTCTAGGTAAAGATAGTTCAGTGAATGCAAAT, for which the PBM binding z-score is 0.94 in experiment [1]; 0.598 in experiment [2]; 0.794 in experiment [3]; -0.0644 in experiment [4]; 0.151 in experiment [5]; 0.506 in experiment [6]. Besides, the figures for the PBM binding z-score in experiment [7] and in experiment [8] were -0.0958 and 0.431, respectively.
As to CCTACTGGGCCAAAGGTCATTGGTTCCAATGCTC, the PBM binding z-score stood at 4.8 in experiment [1]; 5.8 in experiment [2]; 4.77 in experiment [3]; 0.919 in experiment [4]; 6.11 in experiment [5]; 3.37 in experiment [6]. Moreover, the PBM binding z-score came out at 0.894 in experiment [7] and 2.85 in experiment [8].
For the sequence CCTGCAAGGTCAATGGTCAGCTAAAGCAGCTCGC, the PBM binding z-score in experiment [1] turned out to be 3.65; in experiment [2], 5.83; in experiment [3] it was 5.9; in experiment [4], 3.75; in experiment [5] it was 5.35; in experiment [6], 3.77. Further, the PBM binding z-score turned out to be 1.8 in experiment [7] and 2.45 in experiment [8].
With TCTATTAGTTGAAGGTCAACCGACGAGTCCGTTT, the PBM binding z-score in experiment [1] stood at 4.21; in experiment [2] it was 4.22; in experiment [3], 4.39; in experiment [4] it was 2.25; in experiment [5], 4.15; in experiment [6], 3.13. Besides, the PBM binding z-score in experiment [7] turned out to be 1.93; in experiment [8] it was 3.45.
In the case of GGTACGAGGGCAAGTTGATAGCAGAGTTTGATGG, the PBM binding z-score was 1.72 in experiment [1]; 1.74 in experiment [2]; 2.47 in experiment [3]; 2.31 in experiment [4]; 0.941 in experiment [5]; 1.39 in experiment [6]. Also, the PBM binding z-score in experiment [7] came out at 0.219; in experiment [8], 2.1.
Regarding CCGACTGGGGCAGAAAGGATACCATACCATCCGG, the PBM binding z-score was 0.0502 in experiment [1]; -0.104 in experiment [2]; 0.264 in experiment [3]; -1.19 in experiment [4]; -0.344 in experiment [5]; -0.682 in experiment [6]. The PBM binding z-score in experiment [7] is -0.741; in experiment [8] it was -0.566.
Consider GCGACTGGGGCATCAGCAGGTTACCAAAACTTAA, for which the PBM binding z-score in experiment [1] is 1.16; in experiment [2] it was 0.879; in experiment [3], 0.0539; in experiment [4], -0.286; in experiment [5], 0.238; in experiment [6], 1.19. The PBM binding z-score in experiment [7] was 0.0193; in experiment [8] it was -0.326.
Consider AAATGTAGGTTATCGGGTCATTCAGTTTGCGCAT, for which the PBM binding z-score came out at 3.09 in experiment [1]; 3.27 in experiment [2]; 2.33 in experiment [3]; 1.88 in experiment [4]; 3.42 in experiment [5]; 3.41 in experiment [6]. Also, the PBM binding z-score in experiment [7] amounted to 2.84; in experiment [8], 4.
In the case of ATCGCAAGGTCGACGAGGTGAGTATACACCGTTT, the PBM binding z-score in experiment [1] was determined as 1.72; in experiment [2], 2.58; in experiment [3] it was 2.37; in experiment [4], 1.32; in experiment [5] it was 2.26; in experiment [6] it was 3.41. The PBM binding z-score in experiment [7] was determined as 1.26; in experiment [8] it was 1.21.
Take TAGCCTAGGTCATGTGCCAGTATACCACGCGAAC: the PBM binding z-score is 2.84 in experiment [1]; 3.83 in experiment [2]; 4.32 in experiment [3]; 1.26 in experiment [4]; 3.14 in experiment [5]; 2.91 in experiment [6]. For the same sequence, the PBM binding z-score turned out to be 1.55 in experiment [7] and 0.739 in experiment [8].
With TCTAGTTGGTCACGGAGGTCACACACGACGGGTA, the PBM binding z-score amounted to 4.44 in experiment [1]; 4.66 in experiment [2]; 4.79 in experiment [3]; 0.886 in experiment [4]; 4.58 in experiment [5]; 3.61 in experiment [6]. Moreover, the figures for the PBM binding z-score in experiment [7] and in experiment [8] were 2.53 and 3.25, respectively.
